Assay results from the supplement of paper PMC10981050.
Several values for one entry are separate records, joined by “and”; a condition that tells them apart may be missing. Equal entries are not always repeated. Structures can show the parent of a compound that is named as a salt.

Legend:
Assay in all cases: cell viability relative to vehicle control; higher = less cytotoxic
Conditions in all cases: 10 µM
[1] = tested on: K562
Method in brief: (§1)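 Mutant clones made by CRISPR editing and their isogenic wild-type counterparts, from four leukaemia lines, were exposed to a single 10 µM dose of each library compound for 48 h. The supernatant was then removed and CellTiter-Glo luminescence was read. Viability was reported as percent of the on-plate vehicle control.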

[2] = tested on: MARIMO
Method in brief: as §1

[3] = tested on: MOLM14
Method in brief: as §1

[4] = tested on: OCI-AML2
Method in brief: as §1

Structure (SMILES) | cell viability ([1]; SRSF2 genotype: SRSF2 P95H/wt) | cell viability ([1]; SRSF2 genotype: SRSF2 wt/wt) [%] | cell viability ([2]; SRSF2 genotype: SRSF2 P95H/wt) [%] | cell viability ([2]; SRSF2 genotype: SRSF2 wt/wt) [%] | cell viability ([3]; SRSF2 genotype: SRSF2 P95H/wt) [%] | cell viability ([3]; SRSF2 genotype: SRSF2 wt/wt) [%] | cell viability ([4]; SRSF2 genotype: P95H/wt) [%] | cell viability ([4]; SRSF2 genotype: wt/wt) [%]
CCCCC(C#N)(Cn1cncn1)c1ccc(Cl)cc1 (stereo unspecified) [Myclobutanil] | 105% and 99.5% | 100 | 97 | 109 | 93.9 | 108 | 92.3 | 98.1
C=C1C[C@@H]2[C@H](CC[C@]3(C)C(=O)CC[C@@H]23)[C@@]2(C)C=CC(=O)C=C12 [Exemestane] | 93.7% and 96.7% | 100 | 82.8 | 92.6 | 80.3 | 94.3 | 90.2 | 91.2
C=C[C@H]1CN2CC[C@]3(C(=O)Nc4ccccc43)[C@@H]2C[C@@H]1/C(=C\OC)C(=O)OC [Corynoxeine] | 92.3% and 98.1% | 97.7 | 84.5 | 81.1 | 93.8 | 93.1 | 96 | 95.4
COc1cc(C(=O)O)cc(OC)c1OC [Gallic acid trimethyl ether] | 106% and 110% | 101 | 102 | 106 | 105 | 106 | 99.2 | 109
CC1(C)C(=O)N(c2ccc(C#N)c(C(F)(F)F)c2)C(=O)N1CCCCO | 89% and 95% | 92.3 | 91.5 | 103 | 93.5 | 104 | 88.6 | 96.6
C[C@H]1CCCC(=O)CCC/C=C/c2cc(O)cc(O)c2C(=O)O1 [Zearalenone] | 101% and 93.8% | 99.5 | 82.7 | 88.8 | 79.2 | 99 | 88.7 | 97.7
C=C[C@H]1CN2CC[C@H]1C[C@H]2[C@H](O)c1ccnc2ccccc12 [Cinchonidine] | 87.9% and 96.3% | 94.8 | 94.6 | 97.5 | 85.7 | 97.8 | 95.2 | 92.1
CCOC(=O)Nc1ccc(NCc2ccc(F)cc2)cc1N [Retigabine 2HCl] | 94.1% and 97.3% | 97.4 | 91.6 | 103 | 105 | 102 | 96.5 | 102
COC(=O)C[C@](O)(CCC(C)(C)O)C(=O)O[C@@H]1C(OC)=C[C@]23CCCN2CCc2cc4c(cc2[C@H]13)OCO4 [Harringtonine] | 12.3% and 17.8% | 20.6 | 8.47 | 4.47 | 2.72 | 1 | 5.78 | 10.9
C[C@]12CC[C@H]3[C@@H](CC[C@@]45O[C@@H]4C(O)=C(C#N)C[C@]35C)[C@@H]1CC[C@@H]2O [Trilostane] | 92.4% and 94.7% | 97.6 | 87.4 | 92.5 | 95.4 | 102 | 123 | 118
N#CC=C1C=CC(O)C(O)C1OC1OC(CO)C(O)C(O)C1O (stereo unspecified) [Lithospermoside] | 89.9% and 83.2% | 84.3 | 86.5 | 97.5 | 87.4 | 91.7 | 95 | 116
O=c1ccc2cc3ccoc3c(O)c2o1 [Xanthotoxol] | 91.6% and 88.5% | 87.1 | 84.3 | 95.3 | 92.8 | 92.2 | 96.5 | 93.3
OC1CC2CCC(C1)N2 (stereo unspecified) [Nortropine Hydrochloride] | 101% and 98.7% | 101 | 102 | 107 | 97.2 | 102 | 105 | 94.8
Cc1cccc(C)c1NC(=O)CN1CCCC1=O [Nefiracetam (Translon)] | 108% and 104% | 107 | 109 | 107 | 105 | 100 | 103 | 110
CC(=O)O[C@@]12CO[C@@H]1C[C@H](O)[C@@]1(C)C(=O)[C@H](O)C3=C(C)[C@@H](OC(=O)[C@H](O)[C@@H](NC(=O)c4ccccc4)c4ccccc4)C[C@@](O)([C@@H](OC(=O)c4ccccc4)[C@H]21)C3(C)C [10-deacetyl-paclitaxel] | 25.2% and 36.9% | 34.3 | 7.89 | 4.88 | 9.1 | 3.82 | 10.3 | 15.4
COc1cc2c(cc1OC)[C@@H](Cc1ccc(O)c(Oc3cc4c(cc3OC)CCN(C)[C@@H]4Cc3ccc(O)cc3)c1)N(C)CC2.[O-][Cl+3]([O-])([O-])O [Liensinine perchlorate] | 76.2% and 65.4% | 65.4 | 55.5 | 66.8 | 50.4 | 56.1 | 51.5 | 45
CC[C@]12C=CCN3CC[C@]4(C(=C(C(=O)OC)C1)Nc1ccccc14)[C@@H]32 [Tabersonine] | 17.7% and 27% | 30.1 | 19.1 | 18.7 | 11.3 | 4.06 | 7.01 | 14.7
Cc1cc2c(C(C)C)c(O)c(O)c(C=O)c2c(O)c1-c1c(C)cc2c(C(C)C)c(O)c(O)c(C=O)c2c1O | 2.58% and 2.65% | 13.3 | 11.7 | 15.4 | 0.51 | 1.24 | 0.59 | 1.12
COc1c(C)c(O)cc2[o+]c(-c3ccccc3)ccc12.[O-][Cl+3]([O-])([O-])[O-] [Dracohodin perochlorate] | 80.8% and 78.3% | 77.4 | 80.1 | 86.8 | 80.1 | 82.3 | 83.6 | 84.1
O=c1[nH]c2ccccc2o1 [2-Benzoxazolinone] | 100% and 89.3% | 96.7 | 97.2 | 102 | 98.4 | 104 | 91.5 | 94.2
COC1=CC23CCN(C)C(Cc4ccc(OC)c(O)c42)C3=CC1=O (stereo unspecified) [Sinoacutine] | 110% and 102% | 101 | 103 | 101 | 108 | 103 | 101 | 104

Structure (SMILES) | cell viability ([1]; SRSF2 genotype: SRSF2 P95H/wt) | cell viability ([1]; SRSF2 genotype: SRSF2 wt/wt) [%] | cell viability ([2]; SRSF2 genotype: SRSF2 P95H/wt) [%] | cell viability ([2]; SRSF2 genotype: SRSF2 wt/wt) [%] | cell viability ([3]; SRSF2 genotype: SRSF2 P95H/wt) [%] | cell viability ([3]; SRSF2 genotype: SRSF2 wt/wt) [%] | cell viability ([4]; SRSF2 genotype: P95H/wt) [%] | cell viability ([4]; SRSF2 genotype: wt/wt) [%]
COc1cc([C@@H]2c3cc4c(cc3[C@@H](O)[C@H]3COC(=O)[C@H]23)OCO4)cc(OC)c1O [4'-Demethylepipodophyllotoxin] | 36.4% and 51% | 51.2 | 26.8 | 31.3 | 13.4 | 6.99 | 20.9 | 24.2
CN1C2CCC1CC(O)C2 (stereo unspecified) [Tropine] | 105% and 98.9% | 97.2 | 104 | 110 | 99.5 | 103 | 94.5 | 108
Nc1ncnc2c1ccn2[C@@H]1O[C@H](CO)[C@@H](O)[C@H]1O [Tubercidin] | 4.16% and 3.19% | 3.9 | 1.78 | 1.63 | 0.87 | 1.22 | 0.61 | 0.99
Cc1cccc([C@H](C)c2c[nH]cn2)c1C [Dexmedetomidine] | 97.4% and 102% | 98.5 | 95.6 | 101 | 105 | 102 | 114 | 95.9
CC[C@@]1(O)C(=O)OCc2c1cc1n(c2=O)Cc2cc3ccccc3nc2-1 [Camptothecin] | 27.3% and 26.7% | 21.8 | 5.71 | 3.67 | 3.1 | 1.35 | 3.26 | 3.91
O=C(NC(=O)c1c(F)cccc1F)Nc1ccc(OC(F)(F)C(F)OC(F)(F)F)c(Cl)c1 (stereo unspecified) [Novaluron] | 110% and 101% | 113 | 94.2 | 98.4 | 106 | 106 | 98.1 | 109
O=C/C=C/c1ccccc1 [Cinnamaldehyde] | 97.5% and 92.8% | 94.3 | 92 | 95.3 | 96.1 | 98.9 | 102 | 102
CCOC(=O)Nc1ccc(NCc2ccc(F)cc2)cc1N [Retigabine] | 98.5% | 97.3 | 93.7 | 110 | 102 | 105 | 98.5 | 110
c1cc2c(cc1[C@H]1OC[C@H]3[C@@H]1CO[C@@H]3c1ccc3c(c1)OCO3)OCO2 [Sesamin (Fagarol)] | 92.3% and 97.8% | 97.3 | 94.2 | 111 | 98.8 | 105 | 100 | 102
CC(=O)O[C@H]1CC[C@H]2[C@@H]3CCC4=CC(=O)CCC4=C3C=C[C@]12C [Trenbolone acetate] | 98.4% and 111% | 98.9 | 87.2 | 96 | 83 | 102 | 114 | 101
O=C(O)CNC(=O)c1c(O)c2ccccc2n(Cc2ccccc2)c1=O | 95.1% and 95.2% | 101 | 94.3 | 100 | 99.8 | 101 | 103 | 96.5
CCCCCc1cc(O)cc(O)c1 [Olivetol] | 102% and 99.9% | 110 | 87.2 | 96.8 | 101 | 107 | 111 | 112
Cc1ccccc1-n1c(Cn2ncc3c(N)ncnc32)nc2cccc(C)c2c1=O | 93.5% and 98.8% | 91.3 | 90.7 | 93.7 | 81.9 | 81.3 | 81.5 | 83.9
O=C(CBr)N1CC([N+](=O)[O-])([N+](=O)[O-])C1 | 86.2% and 82.7% | 81.4 | 85.5 | 101 | 88.6 | 88.7 | 94.3 | 114
COc1ccc(N(C(=O)Oc2c(C)cccc2C)c2ccnc(Nc3ccc(N4CCN(C)CC4)cc3)n2)c(OC)c1 | 7.22% and 20.7% | 6.62 | 72.3 | 58.7 | 38.8 | 35.4 | 23.5 | 28.6
CCN1C[C@]2(COC)CC[C@H](OC)[C@]34C1[C@H]([C@H](OC)[C@H]23)[C@@]1(OC(C)=O)C[C@H](OC)[C@@]2(O)C[C@@H]4[C@@H]1[C@H]2OC(=O)c1ccc(OC)cc1 [Crassicauline A] | 93.2% and 89.8% | 87.5 | 84.4 | 93.3 | 91.8 | 90.6 | 87.7 | 100
Cl[TeH]1(Cl)(Cl)OCCO1.N | 86.8% and 76.3% | 75 | 78 | 83.5 | 71.3 | 74.3 | 76.1 | 84.1
C[N+]1(C)CCCC(OC(=O)C(O)(c2ccccc2)c2ccccc2)C1 (stereo unspecified) [mepenzolate bromide] | 106% and 102% | 98.9 | 103 | 112 | 104 | 104 | 101 | 105
COc1cc([C@@H]2c3cc4c(cc3[C@H](O)[C@H]3COC(=O)[C@H]23)OCO4)cc(OC)c1O [4'-Demethylpodophyllotoxin] | 15.8% and 34.9% | 35.7 | 8.03 | 7.56 | 0.85 | 0.99 | 1.45 | 3.83
C=C1[C@H]2C[C@@]3([C@@H]1O)[C@@H](CC2=O)[C@]12[C@@H]4C[C@H]3[C@H]1N(CC)C[C@]4(C)CC[C@@H]2O [Songorine] | 96.8% and 99.6% | 101 | 98 | 98.8 | 102 | 98.4 | 103 | 103
CC(O)(CS(=O)(=O)c1ccc(F)cc1)C(=O)Nc1ccc(C#N)c(C(F)(F)F)c1 (stereo unspecified) [Bicalutamide (Casodex)] | 95.5% and 101% | 106 | 95.4 | 102 | 98.7 | 98.8 | 93.8 | 91.8
